Experimental findings from PubChem BioAssay are described below.

The nature of assay [1]: binders of probe aFSTL3 on microarray, primary screen, stem cell growth factor project, biochemical, small-molecule microarray, fluorescence 635/667 (AID 1064).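 Also: measures binding of the biotinylated anti-FSTL3 antibody to printed compounds.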 Particulars: higher = more signal.
Assay [2] is described as follows: binders from COS7 lysate, DM2A8 probe, primary screen, torsin A project, cell lysate, small-molecule microarray, fluorescence 635/667 (AID 1065). Particulars: higher = more signal, COS7 lysate expressing mutant human TOR1A.
Assay [3] is described as follows: binders of probe aFGF2 on microarray, primary screen, stem cell growth factor project, biochemical, small-molecule microarray, fluorescence 635/667 (AID 1067).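 Also: measures binding of biotinylated aFGF2 protein to printed compounds on slides; z-score merges feature fluorescence and signal-to-noise across triplicate slides.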 Particulars: higher = more signal.
The nature of assay [4]: binders of probe aFGF10 on microarray, primary screen, stem cell growth factor project, biochemical, small-molecule microarray, fluorescence 635/667 (AID 1071).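 Also: score merges 667 nm spot intensity and signal to noise from triplicate slides.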 The note with it: higher = more signal.
Assay [5] deals with Neurogenic locus notch homolog protein 2 (Homo sapiens) (UniProt Q04721). The assay can be described thus: Notch2 binders on small-molecule microarrays, primary screen, biochemical, small-molecule microarray, 635 nm fluorescence, stem cell growth factors (AID 1073). The note with it: Notch2 binding, higher = more signal.
The target of assay [6] is Pro-neuregulin-1, membrane-bound isoform (Homo sapiens) (UniProt Q02297). The assay can be described thus: NRG1 binders on small-molecule microarrays, primary screen, psychiatric disease protein project, biochemical, small-molecule microarray, fluorescence 635/667 (AID 1075).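 Also: score combines 667 nm spot fluorescence with signal to noise.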 The note with it: NRG1 binding, 635 nm fluorescence, higher = more signal.
For assay [7], the system named is Neuregulin-1 EGF-like domain. Nature of the assay: binders of neuregulin-1 EGF-like domain, primary screen, biochemical, small-molecule microarray, 635 nm fluorescence (AID 1081).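 Also: binding of the protein to compounds printed on small-molecule microarray slides.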 The note with it: small-molecule microarray binding, higher = more signal.
Assay [8] in a line: FRG1 promoter luciferase signal modulators, primary screen, FRG1 inhibition for FSHD, cell-based, C2C12 myotubes, firefly/Renilla luciferase, luminescence (AID 1084). Particulars: higher = more signal, called active from +8 up or from −8 down.
Assay [9] can be described thus: binders of probe aFST on microarray, primary screen, stem cell growth factor project, biochemical, small-molecule microarray, fluorescence 635/667 (AID 1086).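 Also: score merges 667 nm fluorescence with signal-to-noise of each printed compound spot.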 The note with it: higher = more signal.
Assay [10] is described as follows: binders of probe aHhip on microarray, primary screen, stem cell growth factor project, biochemical, small-molecule microarray, fluorescence 635/667 (AID 1087).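 Also: score merges spot fluorescence at 667nm with spot signal to noise ratio.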 The note with it: higher = more signal.

The source made the active and inactive calls.

Pro-neuregulin-1, membrane-bound isoform (Homo sapiens), sequence (Q02297 whole entry, looked up, the tested form may be a part, canonical isoform): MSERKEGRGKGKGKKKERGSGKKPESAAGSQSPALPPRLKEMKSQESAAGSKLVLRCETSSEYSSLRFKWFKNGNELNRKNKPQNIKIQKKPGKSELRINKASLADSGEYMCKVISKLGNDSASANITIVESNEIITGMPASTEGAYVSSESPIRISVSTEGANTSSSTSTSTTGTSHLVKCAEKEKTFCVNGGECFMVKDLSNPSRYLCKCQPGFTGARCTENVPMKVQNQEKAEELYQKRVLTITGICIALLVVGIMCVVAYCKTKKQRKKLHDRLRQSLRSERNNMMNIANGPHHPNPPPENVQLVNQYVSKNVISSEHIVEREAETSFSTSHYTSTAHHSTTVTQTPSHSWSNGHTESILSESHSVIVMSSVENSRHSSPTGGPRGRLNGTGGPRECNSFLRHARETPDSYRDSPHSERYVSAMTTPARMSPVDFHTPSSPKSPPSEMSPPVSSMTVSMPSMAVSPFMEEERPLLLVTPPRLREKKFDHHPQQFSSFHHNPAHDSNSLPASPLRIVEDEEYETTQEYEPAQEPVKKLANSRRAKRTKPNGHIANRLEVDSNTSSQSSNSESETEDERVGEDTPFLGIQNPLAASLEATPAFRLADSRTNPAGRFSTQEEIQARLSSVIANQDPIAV
Neurogenic locus notch homolog protein 2 (Homo sapiens), sequence (Q04721 whole entry, looked up, canonical isoform): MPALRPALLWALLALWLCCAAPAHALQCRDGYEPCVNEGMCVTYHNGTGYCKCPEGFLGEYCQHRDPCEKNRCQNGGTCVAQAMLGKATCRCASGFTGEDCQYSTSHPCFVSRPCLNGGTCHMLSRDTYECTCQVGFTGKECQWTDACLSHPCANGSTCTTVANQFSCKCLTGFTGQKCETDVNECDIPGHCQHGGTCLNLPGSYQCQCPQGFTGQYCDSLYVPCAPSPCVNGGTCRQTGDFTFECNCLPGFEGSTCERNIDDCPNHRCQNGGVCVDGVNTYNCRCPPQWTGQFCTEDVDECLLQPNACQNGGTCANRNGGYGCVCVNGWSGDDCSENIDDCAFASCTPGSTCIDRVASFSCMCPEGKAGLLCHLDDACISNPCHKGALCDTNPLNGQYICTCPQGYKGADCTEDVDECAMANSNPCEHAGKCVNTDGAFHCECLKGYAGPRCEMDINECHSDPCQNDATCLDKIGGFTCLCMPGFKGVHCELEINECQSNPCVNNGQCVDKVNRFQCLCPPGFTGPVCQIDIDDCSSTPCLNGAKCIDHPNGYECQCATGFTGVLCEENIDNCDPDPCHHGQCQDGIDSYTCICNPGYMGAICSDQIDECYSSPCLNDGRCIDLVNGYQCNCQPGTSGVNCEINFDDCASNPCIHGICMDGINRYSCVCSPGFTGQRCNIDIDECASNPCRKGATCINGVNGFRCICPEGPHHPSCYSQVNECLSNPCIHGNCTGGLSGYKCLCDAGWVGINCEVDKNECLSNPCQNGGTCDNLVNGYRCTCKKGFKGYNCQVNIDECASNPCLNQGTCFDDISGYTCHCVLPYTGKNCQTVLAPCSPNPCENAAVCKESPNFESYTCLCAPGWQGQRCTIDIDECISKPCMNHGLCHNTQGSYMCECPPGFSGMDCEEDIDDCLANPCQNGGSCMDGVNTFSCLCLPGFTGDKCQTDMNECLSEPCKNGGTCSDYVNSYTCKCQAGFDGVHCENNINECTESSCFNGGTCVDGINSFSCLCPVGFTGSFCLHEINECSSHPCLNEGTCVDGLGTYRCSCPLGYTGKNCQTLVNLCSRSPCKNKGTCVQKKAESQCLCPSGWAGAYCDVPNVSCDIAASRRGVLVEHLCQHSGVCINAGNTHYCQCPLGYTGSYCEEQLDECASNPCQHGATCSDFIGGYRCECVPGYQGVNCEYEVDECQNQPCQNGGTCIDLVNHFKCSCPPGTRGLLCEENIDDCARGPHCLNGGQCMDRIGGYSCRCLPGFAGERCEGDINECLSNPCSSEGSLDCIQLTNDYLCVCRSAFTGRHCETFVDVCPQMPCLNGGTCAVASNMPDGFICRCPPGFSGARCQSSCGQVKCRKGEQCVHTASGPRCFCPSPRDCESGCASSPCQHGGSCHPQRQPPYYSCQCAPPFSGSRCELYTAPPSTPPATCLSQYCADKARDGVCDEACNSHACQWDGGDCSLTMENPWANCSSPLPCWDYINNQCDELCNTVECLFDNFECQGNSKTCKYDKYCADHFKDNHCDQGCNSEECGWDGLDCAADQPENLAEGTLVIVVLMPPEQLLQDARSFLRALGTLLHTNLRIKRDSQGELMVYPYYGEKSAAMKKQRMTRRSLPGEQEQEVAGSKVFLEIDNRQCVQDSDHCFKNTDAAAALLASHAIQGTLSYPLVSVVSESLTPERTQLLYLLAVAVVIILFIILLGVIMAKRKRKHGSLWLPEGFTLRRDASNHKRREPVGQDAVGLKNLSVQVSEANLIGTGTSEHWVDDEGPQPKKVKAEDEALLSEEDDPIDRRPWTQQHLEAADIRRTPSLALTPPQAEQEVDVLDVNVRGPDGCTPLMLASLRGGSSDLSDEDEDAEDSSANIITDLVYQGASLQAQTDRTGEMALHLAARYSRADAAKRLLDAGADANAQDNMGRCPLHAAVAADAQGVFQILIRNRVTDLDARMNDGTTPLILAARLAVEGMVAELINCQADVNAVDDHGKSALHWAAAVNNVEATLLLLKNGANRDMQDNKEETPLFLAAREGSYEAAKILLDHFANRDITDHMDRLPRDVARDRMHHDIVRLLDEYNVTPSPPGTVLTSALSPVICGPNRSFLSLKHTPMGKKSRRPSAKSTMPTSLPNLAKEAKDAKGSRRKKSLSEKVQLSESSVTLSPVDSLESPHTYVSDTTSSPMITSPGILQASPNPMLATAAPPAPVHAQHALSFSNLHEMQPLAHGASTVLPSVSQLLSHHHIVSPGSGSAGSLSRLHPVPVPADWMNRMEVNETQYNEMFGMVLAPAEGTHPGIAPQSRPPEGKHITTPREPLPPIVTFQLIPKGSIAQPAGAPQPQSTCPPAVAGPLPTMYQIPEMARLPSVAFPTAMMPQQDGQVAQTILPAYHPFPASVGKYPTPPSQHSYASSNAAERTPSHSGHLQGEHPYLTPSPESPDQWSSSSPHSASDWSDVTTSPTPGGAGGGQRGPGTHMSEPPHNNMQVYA

With `O=C(NN=C1C[C@@H](O)[C@@H](O)[C@@H]2[C@@H]3C(=O)N(C[C@@H]4CCCO4)C(=O)[C@@H]3CC[C@H]12)OCc1ccccc1`, the composite z-score is 0.0589 in assay [1]; 0.349 in [2]; -0.118 in [3]; -0.0255 in assay [4]; -0.248 in assay [5]; -0.117 in assay [6]. The composite z-score in assay [7] was -0.637; in [9], 0.556; in assay [10] it was -0.0994. In addition, the z-score in assay [8] was -0.361 (inactive).

Turning to `CCOC(=O)CCN1C(=O)[C@H]2[C@H]3[C@H](O)[C@H](O)CC(=NNC(=O)OCc4ccccc4)[C@@H]3CC[C@H]2C1=O`, the composite z-score in [1] was -0.326; in assay [2], 0.695; in assay [3] it was -0.158; in [4] it was 0.504; in [5], 0.88; in assay [6], 0.716. Further, the composite z-score in assay [7] was 0.971; in assay [9], 0.111; in assay [10], -0.189. Moreover, the z-score in assay [8] was -0.518 (inactive).

Take `CC(=O)OC[C@H]1O[C@H](CCON=C2[C@H]3CCn4c(=O)n(-c5ccccc5)c(=O)n4[C@H]3[C@H](O)[C@@H]3O[C@H]23)C=C[C@@H]1OC(C)=O`: the composite z-score in [1] was -0.47; in [2] it was 0.141; in [3], -0.0218; in [4] it was 0.448; in assay [5], 0.57; in assay [6] it was -0.147. Besides, the composite z-score was 0.18 in assay [7], 0.476 in assay [9] and 0.163 in assay [10]. In assay [8], the z-score is -0.513 (inactive).

As to `C#CCCCON=C1C[C@@H](O)[C@@H](O)[C@@H]2[C@@H]3C(=O)N(c4ccc(F)cc4F)C(=O)[C@@H]3CC[C@H]12`, the composite z-score in [1] is -0.381; in assay [2], 0.872; in [3], -0.0788; in assay [4], 0.216; in assay [5], 0.342; in assay [6], 0.454. Also, the figures for the composite z-score in assay [7], in assay [9] and in assay [10] were 0.765, 0.326 and 0.0373, respectively. Also, the z-score in assay [8] was -1.17 (inactive).

Turning to `CON=Cc1ccc(C(=O)N2[C@H](c3ccc(C)cc3)[C@@H](C)CC[C@H]2C(=O)OC)cc1`, the composite z-score in assay [1] is -0.13; in assay [2], 0.486; in assay [3], -0.134; in [4], 0.363; in assay [5], 0.489; in [6], 0.424. Moreover, the composite z-score was 0.843 in assay [7], 0.267 in assay [9] and -0.236 in assay [10]. Also, the z-score in assay [8] was 0.0346 (inactive).

As for `CCOC(=O)[C@H](Cc1ccccc1)NC(=O)CCC1CC(OC(=O)NCc2ccc3c(c2)OCO3)CC2(CCCC(COC(=O)NCCc3ccccc3OC)O2)O1` (stereo not given in full), the composite z-score is -0.259 in assay [1]; 0.058 in assay [2]; -0.147 in assay [3]; 0.471 in [4]; 1.26 in [5]; 1.04 in [6]. The composite z-score amounted to 1.1 in assay [7], 0.569 in assay [9] and 0.141 in [10]. Also, the z-score in assay [8] is 1.04 (inactive).

As to `COc1cccc([C@H]2Oc3ccc(OC)cc3C(=NO[C@@H](C)c3cn([C@H](CO)Cc4ccccc4)nn3)[C@@H]2O)c1`, the composite z-score is -0.234 in assay [1]; -0.346 in assay [2]; -0.133 in assay [3]; 0.226 in assay [4]; -0.188 in assay [5]; 0.428 in [6]. Besides, the composite z-score is -0.123 in assay [7], 0.105 in assay [9] and -0.134 in assay [10]. The z-score in assay [8] was 0.213 (inactive).

For `CO[C@H]1COC(=O)CC=C[C@H](C)[C@@H](OC)COC(=O)[C@@H](C)NC(=O)CC=C[C@@H]1C`, the composite z-score was -0.548 in [1]; 1.9 in assay [2]; -0.177 in assay [3]; 0.0365 in [4]; -0.411 in assay [5]; -0.255 in assay [6]. In addition, the figures for the composite z-score in assay [7], in assay [9] and in assay [10] were 0.515, -0.251 and -0.196, respectively. Further, the z-score in assay [8] is 0.447 (inactive).

Take `CCCNC(=O)OC[C@H]1O[C@H](CCON=C(C)CCN2CCCc3nc(C)c(C)cc32)C=C[C@@H]1Oc1ccc(OC)cc1`: the composite z-score in [1] was -0.0324; in assay [2] it was -0.0773; in assay [3], -0.0611; in assay [4], 0.552; in assay [5], 0.661; in assay [6], 0.639. For the same molecule, the composite z-score in [7] was 0.685; in assay [9], 0.504; in assay [10], -0.0994. Also, the z-score in [8] was -0.46 (inactive).

`CCN1C(=O)[C@H]2[C@H]3[C@H](O)[C@H](O)CC(=NNC(=O)OCc4ccc(OC)cc4)[C@@H]3CC[C@H]2C1=O`: the composite z-score is 1.28 in [1]; -0.0691 in [2]; -0.0235 in assay [3]; 0.0306 in assay [4]; -0.213 in [5]; -0.295 in [6]. Further, the composite z-score in [7] was -0.46; in [9], 0.508; in assay [10], -0.374. In addition, the z-score in assay [8] is 0.127 (inactive).

Regarding `O=C1[C@H]2[C@H]3[C@H](O)[C@H](O)CC(=NOC[C@@H](O)COCc4ccco4)[C@H]3CC[C@H]2C(=O)N1C[C@@H]1CCCO1`, the composite z-score in assay [1] was -0.634; in [2], 1.03; in assay [3] it was -0.265; in [4] it was 0.133; in [5] it was 0.256; in [6], -0.285. The composite z-score was 1.15 in assay [7], -0.181 in [9] and -0.337 in [10]. Further, in assay [8], the z-score is 0.839 (inactive).

On to `CCO[C@H](c1cc(OC)cc([N+](=O)[O-])c1OC)[C@H](C)C=CCC(=O)OC`, for which the composite z-score in assay [1] was -0.413; in assay [2], 0.13; in assay [3], -0.22; in assay [4], -0.0567; in assay [5] it was -0.3; in assay [6], -0.264. Also, the composite z-score is -0.997 in assay [7], -0.185 in [9] and -0.479 in assay [10]. Moreover, the z-score in assay [8] is 0.157 (inactive).

Consider `COC(=O)CC=C[C@@H](C)[C@@H](C=NO[C@H](C)c1cn([C@H](CO)Cc2ccccc2)nn1)OC`, for which the composite z-score was -0.42 in [1]; 0.44 in [2]; -0.0867 in assay [3]; 0.257 in assay [4]; -0.0484 in assay [5]; -0.0545 in [6]. Besides, the values for the composite z-score in assay [7], in [9] and in [10] were 0.516, 0.0782 and 0.189, respectively. Further, the z-score in assay [8] is 0.0621 (inactive).

For `CC(CCN1CCCCc2nc(C)c(C)cc21)=NO[C@@H](C)c1cn([C@H](CO)Cc2ccccc2)nn1`, the composite z-score in assay [1] is 1.22; in assay [2], 1.06; in [3], -0.177; in [4] it was 0.171; in [5], 0.174; in assay [6], 0.605. Further, the composite z-score came to 0.695 in assay [7], 0.163 in [9] and 0.347 in [10]. The z-score in [8] is 1.19 (inactive).

In the case of `C[C@H]1Cc2c(COc3ccccc3)nc3c(c2CO1)CN(CCOc1ccccc1)CC3`, the composite z-score in [1] was -0.762; in assay [2] it was 0.665; in assay [3], -0.0468; in assay [4], 0.503; in assay [5] it was 1.28; in assay [6], 0.455. In addition, the composite z-score in assay [7] was 0.794; in [9], 0.0632; in [10], -0.174. The z-score in assay [8] was -1.16 (inactive).
